Data: PubChem BioAssay (NCATS)
Where “and” joins values, the source holds several entries; their conditions need not be identical. Equal entries are not always repeated. Records with an inconclusive call do not appear. Where a call stands in place of a potency, no number is given. A number with no mark means an inactive call. Calls of active or inactive are those of the source. The call rests on the fitted dose curve; in most records, active means well fitted curve in the direction sought with a large enough effect; inconclusive means small, poorly fitted or top-dose-only effect, or another doubt; inactive means no such curve, though single readings can be large; an effect the other way counts as inactive or inconclusive.

Columns and labels:
[1] = target: Cellular tumor antigen p53 (Homo sapiens) (UniProt P04637); experiment: Primary qHTS for small molecule compounds that upregulate eGFP-tagged delta133p53alpha (in N-terminal) cells. (AID 2060322); details: NCI-H358 eGFP-delta133p53alpha fluorescence, 24 h; activation: active compounds read high; further: nearly all actives have a fitted effect of over 75% in size; further: potency means the concentration at half of the fitted maximal effect
Cellular tumor antigen p53 (Homo sapiens), sequence (P04637 whole entry, looked up): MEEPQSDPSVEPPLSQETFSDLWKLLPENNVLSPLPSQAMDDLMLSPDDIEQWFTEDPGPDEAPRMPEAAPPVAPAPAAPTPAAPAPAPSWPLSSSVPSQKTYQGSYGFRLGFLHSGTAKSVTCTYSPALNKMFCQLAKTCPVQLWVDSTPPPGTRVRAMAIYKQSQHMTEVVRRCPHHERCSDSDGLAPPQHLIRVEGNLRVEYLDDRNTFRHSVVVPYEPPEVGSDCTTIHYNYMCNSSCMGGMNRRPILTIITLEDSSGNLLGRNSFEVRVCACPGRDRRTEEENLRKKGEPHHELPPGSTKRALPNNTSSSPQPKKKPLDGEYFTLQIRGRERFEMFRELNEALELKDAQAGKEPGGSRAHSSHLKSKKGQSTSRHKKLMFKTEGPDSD
Procedure, shortened: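 NCI-H358 cells pre-induced 24 h with 10 ng/ml doxycycline to express N-terminal eGFP-delta133p53alpha, then dosed 24 h at 37C without doxycycline; fixed, Hoechst-stained, GFP intensity by laser scanning cytometry, normalized to DMSO (0%) and 57.5 uM 5-azacytidine (100%).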

[2] = target: Aldehyde dehydrogenase, mitochondrial (Homo sapiens) (UniProt P05091); experiment: qHTS for Inhibitors of the Aldehyde Dehydrogenase Family (ALDH2) Primary screen (AID 2061308); details: ALDH2 enzyme inhibition qHTS, 1536-well; series mostly up to 56 µM; further: nearly all actives have a fitted effect of over 55% in size
[3] = target: Retinaldehyde dehydrogenase 3 (Homo sapiens) (UniProt P47895); experiment: qHTS for Inhibitors of the Aldehyde Dehydrogenase Family (ALDH1A3) Primary screen (AID 2061315); details: ALDH inhibition qHTS; series mostly up to 56 µM
[4] = BET inhibitor-based combinations targeting novel dependencies in MECOM-rearranged (r) AML: SET-2 cell line (AID 2202231); details: SET-2 AML cells viability, CellTiter-Glo luminescence, 48 h; viability: active compounds read low, concentration not given here; further: nearly all actives have a fitted effect of over 35% in size; further: potency means the concentration at half of the fitted maximal effect
Procedure, shortened: (§1)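 Viability of cells (500 per well) is scored by luminescent CellTiter-Glo at 48 hr post-dosing. Eleven-point titrations are normalized to DMSO and empty controls and reduced to AUC values.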

[5] = BET inhibitor-based combinations targeting novel dependencies in MECOM-rearranged (r) AML: OCI-AML3 cell line (AID 2202232); details: CellTiter-Glo luminescence, 48 h; Potency: OCI-AML3 viability; series mostly up to 46 µM; further: nearly all actives have a fitted effect of over 35% in size; further: potency means the concentration at half of the fitted maximal effect
Procedure, shortened: as §1

[6] = BET inhibitor-based combinations targeting novel dependencies in MECOM-rearranged (r) AML: MV-4-11 cell line (AID 2202233); details: MV-4-11 AML viability, CellTiter-Glo luminescence, 48 h; series mostly up to 46 µM; further: nearly all actives have a fitted effect of over 45% in size; further: potency means the concentration at half of the fitted maximal effect
Procedure, shortened: (§2)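 Using pin-tool transfer, drugs were added in 11 doses to cells (500/well), incubated 48 hr, and assessed with CellTiter-Glo. Z-AUC is a mean-centring transformation applied separately to each screened line.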

[7] = BET inhibitor-based combinations targeting novel dependencies in MECOM-rearranged (r) AML: HNT-34 cell line (AID 2202234); details: HNT-34 AML viability, CellTiter-Glo luminescence, 48 h; series mostly up to 46 µM; further: nearly all actives have a fitted effect of over 35% in size; further: potency means the concentration at half of the fitted maximal effect
Procedure, shortened: as §2

[8] = BET inhibitor-based combinations targeting novel dependencies in MECOM-rearranged (r) AML: AML-191 cell line (AID 2202236; further: nearly all actives have a fitted effect of over 35% in size; further: potency means the concentration at half of the fitted maximal effect); details: AML-191 viability, CellTiter-Glo luminescence, 48 h; series mostly up to 46 µM
Procedure, shortened: as §1

[9] = BET inhibitor-based combinations targeting novel dependencies in MECOM-rearranged (r) AML: AML-194 cell line (AID 2202237; further: nearly all actives have a fitted effect of over 40% in size; further: potency means the concentration at half of the fitted maximal effect); details: AML-194 (MECOM-r AML) viability, CellTiter-Glo, 48 h; series mostly up to 46 µM
Procedure, shortened: as §1

[10] = BET inhibitor-based combinations targeting novel dependencies in MECOM-rearranged (r) AML: UCSD-AML1 cell line (AID 2202235); details: UCSD-AML1 AML cells viability, CellTiter-Glo, 48 h; series mostly up to 46 µM; further: nearly all actives have a fitted effect of over 40% in size; further: potency means the concentration at half of the fitted maximal effect
Procedure, shortened: as §2

Row | SMILES | activation [1] | Potency [2] | Potency [3] | viability [4] | Potency [5] | Potency [6] | Potency [7] | Potency [8] | Potency [9] | Potency [1] | Potency [4] | Potency [10]
1 | CC1(C)[C@@H](O)CC[C@]2(C)[C@H]3C(=O)C=C4[C@@H]5C[C@@](C)(C(=O)O)CC[C@]5(C)CC[C@@]4(C)[C@]3(C)CC[C@@H]12 | 29.7% | inactive | inactive | 112% | inactive | inactive | inactive | inactive | inactive | – | – | –
2 | CO[C@@H]1COCC[C@@H]1N[C@@H]1CC[C@@](C(=O)N2CCc3ncc(C(F)(F)F)cc3C2)(C(C)C)C1 | -7.67% and -27.6% | inactive | inactive | 122% | inactive | inactive | inactive | inactive | inactive | – | – | –
3 | N#CCNC(=O)c1ccc(-c2ccnc(Nc3ccc(N4CCOCC4)cc3)n2)cc1 | – | inactive | inactive | – | 16600 nM (active) | 833 nM (active) | 2950 nM (active) | 4680 nM (active) | 5250 nM (active) | 8490 nM (active) | 4170 nM (active) | 1480 nM (active)
4 | COc1cc(OC)c(/C=C/S(=O)(=O)Cc2ccc(OC)c(NCC(=O)O)c2)c(OC)c1 | 17.9% | inactive | inactive | – | 209 nM (active) | 263 nM (active) | 166 nM (active) | – | 263 nM (active) | – | 296 nM (active) | 263 nM (active)
5 | O=C(NCC1CN(c2ccc(N3CCOCC3=O)cc2)C(=O)O1)c1ccc(Cl)s1 (stereo unspecified) | -11.9% and 7.67% | inactive | inactive | 94.7% | inactive | inactive | 23500 nM (active) | – | inactive | – | – | inactive
